Active and inactive are the calls of the source. Rule for the calls: active = hit-call score of the fitted dose curve at least 0.9, where 1 is the maximum; inactive = score below 0.9.
Read-out: UDP glucuronosyltransferase (UGT1A6), UGT1A6 (gene 54578)
Assay: LTEA_HepaRG_UGT1A6: Life Technologies and Expression Analysis (LTEA) Assay for UDP glucuronosyltransferase (UGT1A6) using HepaRG (AID 2283539)
Conditions: mRNA level, 48 h; actives raise or lower the signal
Method in brief: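 Measures mRNA change in HepaRG hepatic cells exposed 48 h to chemicals (eight-point, maximum 100 uM, 0.5% DMSO vehicle) in serum-free induction medium. Expression normalized to endogenous controls; DMSO served as negative control and baseline.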

Row | SMILES | outcome | AC50
1 | C=CC(N)=O | inactive | 
2 | CCOCCOC(C)=O | inactive | 
3 | Oc1ccc(C(c2ccc(O)cc2)(C(F)(F)F)C(F)(F)F)cc1 |  | 74.5 µM (active)
4 | CCCCCCOC(=O)c1ccccc1C(=O)OCCCCCC | inactive | 
5 | O=S(=O)(O)C(F)(F)C(F)(F)C(F)(F)C(F)(F)F | inactive | 
6 | CCCCCCCCCC[N+](C)(C)CCCCCCCCCC |  | 50 µM (active)
7 | CCC(=O)O[C@H]1CC[C@H]2[C@@H]3CCC4=CC(=O)CC[C@]4(C)[C@H]3CC[C@]12C | inactive | 
8 | CC(C)(O)C(=O)Nc1ccc([N+](=O)[O-])c(C(F)(F)F)c1 | inactive | 
9 | CO/C=C(/C(=O)OC)c1ccccc1COc1cccc(C(F)(F)F)n1 |  | 22.2 µM (active)
10 | CC(c1ccc(O)cc1)(c1ccc(O)cc1)c1ccc(O)cc1 |  | 75.2 µM (active)
11 | CN(C)CCO | inactive | 
12 | CC1=C2C[C@H]3[C@@H](CC=C4C[C@@H](O)CC[C@@]43C)[C@@H]2CC[C@]12O[C@@H]1C[C@H](C)CN[C@H]1[C@H]2C | inactive | 
13 | Cc1cc(O)ccc1Cl | inactive | 
14 | Nn1cnnc1 | inactive | 
15 | O=C(O)C(F)(F)C(F)(F)C(F)(F)C(F)(F)C(F)(F)C(F)(F)C(F)(F)C(F)(F)F |  | 82.9 µM (active)
16 | Cc1cccc(C)c1N | inactive | 
17 | O=C(NC(=O)c1c(F)cccc1F)Nc1cc(Cl)c(OC(F)(F)C(F)F)c(Cl)c1 | inactive | 

Row | SMILES | outcome | AC50
18 | O=C(NC(=O)c1cc(F)c(F)cc1Cl)Nc1cc(F)ccc1N1CCC(C(=O)O)CC1 | inactive | 
19 | O=C(O)C(F)(F)C(F)(F)C(F)(F)C(F)(F)C(F)(F)F | inactive | 
20 | CCOP(=S)(OCC)SCSC(C)(C)C | inactive | 
21 | CCCCCCCCCc1ccc(O)cc1 | inactive | 
22 | Cc1cccc([N+](=O)[O-])c1 | inactive | 
23 | CC(C)(c1ccccc1)c1ccc(O)cc1 | inactive | 
24 | c1cc2ccc3cccc4ccc(c1)c2c34 | inactive | 
25 | ClC1=C(Cl)[C@]2(Cl)[C@@H]3[C@@H]4C[C@@H]([C@H]5O[C@@H]45)[C@@H]3[C@@]1(Cl)C2(Cl)Cl | inactive | 
26 | C[C@]12CCC(=O)C=C1CC[C@@H]1[C@@H]2CC[C@@]2(C)[C@H]1CC[C@]2(C)O |  | 45.8 µM (active)
27 | Clc1ccc(C(Cl)(Cl)Cl)cc1 | inactive | 
28 | CCCCCCCCOC(=O)c1ccccc1C(=O)OCCCCCCCC | inactive | 
29 | ClC(Cl)=C(c1ccc(Cl)cc1)c1ccc(Cl)cc1 | inactive | 
30 | Nc1ccc(-c2ccc(N)cc2)cc1 | inactive | 
31 | O=S(=O)(O)C(F)(F)C(F)(F)C(F)(F)C(F)(F)C(F)(F)C(F)(F)F | inactive | 
32 | C[C@]12CCC(=O)C=C1CC[C@@H]1[C@@H]2CC[C@]2(C)C(=O)CC[C@@H]12 | inactive | 
33 | CCOC(=O)C(O)(c1ccc(Cl)cc1)c1ccc(Cl)cc1 | inactive | 
